Compound activity from PubChem BioAssay.
This excerpt belongs to a sample that is enriched for hits.
Ba CapD inh: Bacillus anthracis CapD inhibitors, primary screen, biochemical, fluorescence intensity | purified CapD enzyme, fluorescence intensity read-out; hits give low values | 140,000 compounds, 0.23% hits | AID 492967, 2010 | z-score (no concentration beside the values); in the data active = z-score mostly below about -2.9, no sharp cut-off; inactive = mostly above about -1.9
An asterisk follows results filed as active.

`Cn1c(=O)c2cc(Br)ccc2n(C)c1=O` gave Ba CapD inh 1.7.
Cc1cc(/C=C2\C(=O)NC(=S)N(c3ccccc3F)C2=O)c(C)n1-c1cc(C(=O)O)cc(C(=O)O)c1 was read as Ba CapD inh -9.1*.
For O=C1NC(=O)N(c2ccccc2)C(=O)/C1=C/C=C/c1ccco1 the results were Ba CapD inh -1.1.
Cc1ccc(/C=C2/SC(=S)N(CCC(=O)N3CCOCC3)C2=O)cc1 was read as Ba CapD inh -2.6*.
`CC(=O)Nc1cccc(F)c1C(=O)O` gave Ba CapD inh -0.13.
For OCCN1CCN(C(c2ccccc2)c2ccc3cccnc3c2O)CC1 (centres undefined) the results were Ba CapD inh -5.2*.
`CC(=O)Oc1ccc(N(C(C)=O)S(=O)(=O)c2ccc3ccccc3c2)cc1` gave Ba CapD inh -0.08.
Screening C/C(=C\C(=O)c1ccc(C)o1)Nc1ccc(C(=O)O)cc1C returned Ba CapD inh -4*.
`CCOC(=O)c1cnc2cc(C)nn2c1C` gave Ba CapD inh 0.4.
CCCCCC(=O)Nc1ccc2oc(-c3cccnc3)nc2c1 was read as Ba CapD inh 28.
Cc1ccc(C2CC(=O)C3=C(C2)Nc2ccccc2NC3c2cccnc2)cc1 (centres undefined) was read as Ba CapD inh -4*.
`COc1ccc2nc(N3CCCC3)sc2c1` gave Ba CapD inh -0.3.
Screening CCOC(=O)c1c(C)c(-c2ccccc2)n(CC(=O)NCc2ccco2)c1C returned Ba CapD inh -0.74.
CCN(CCOC(=O)N1CCN(CCCC(c2ccc(F)cc2)c2ccc(F)cc2)CC1)c1ccc(N=Nc2ccc([N+](=O)[O-])cc2)cc1 was read as Ba CapD inh -1.1.
For Cc1cc2c(n1-c1ccc(C(=O)O)cc1)CCCC2 the results were Ba CapD inh -7.5*.
`CN(C)c1nc(N2CCN(c3ccccc3)CC2)cc(C(F)(F)F)n1` gave Ba CapD inh 0.8.
Screening CN(C)c1ccc(/C=C2/SC(=S)N(CCCCC(C(=O)O)N3C(=O)/C(=C\c4ccc(N(C)C)cc4)SC3=S)C2=O)cc1 (centres undefined) returned Ba CapD inh -0.56.
For CC(=O)Nc1nonc1N1CCCC1=O the results were Ba CapD inh 0.08.
Screening O=C1CC(c2nc3ccccc3[nH]2)CN1c1ccccc1 (centres undefined) returned Ba CapD inh -0.45.
c1ccc2sc3c(-c4ccncc4)sc4ccccc4[nH]c-3nc2c1 was read as Ba CapD inh -4.1*.
CCN(CC)c1ccc(CNc2ccc3c(c2)ncn3C(C)(C)C)cc1 was read as Ba CapD inh -4.6*.
`N#Cc1cc(C(F)(F)F)ccc1Sc1ccc(Br)cc1` gave Ba CapD inh -0.33.
For N#CC1=C(N)OC2=C(C(=O)CCC2)C1c1cc(Cl)cc(Cl)c1OC(=O)N1CCOCC1 (centres undefined) the results were Ba CapD inh 0.02.
O=[N+]([O-])c1cccnc1Sc1ccccc1C1=NCCCN1 was read as Ba CapD inh -1.1.
`O=S(=O)(c1ccccc1)c1ccc(Br)cc1` gave Ba CapD inh -0.39.
For N#C/C(=C\C=C\c1ccco1)c1nc(-c2ccccc2)cs1 the results were Ba CapD inh -4.3*.
CCOC(=O)c1ccc(NC(=S)NCc2ccncc2)cc1 was read as Ba CapD inh -0.53.
COC(=O)N=Nc1c(O)[nH]c2ccc(Br)cc12 was read as Ba CapD inh -0.73.
Screening Cc1noc(/C=C/N(C)C)c1S(=O)(=O)NCCN1CCC(Cc2ccccc2)CC1 returned Ba CapD inh -2.5.
`O=C(CSC1CCCC1)c1cccs1` gave Ba CapD inh 0.015.
`O=C(NN1C(=O)/C(=C\c2cccnc2)SC1=S)c1ccccc1` gave Ba CapD inh -1.4.
For Cc1noc(/C=C/N(C)C)c1S(=O)(=O)N(CCc1ccccc1)Cc1ccccc1 the results were Ba CapD inh -4.3*.
O=C(NCCSCc1ccco1)Nc1cc(Cl)cc(Cl)c1 was read as Ba CapD inh 0.21.
Cc1ccc2scc(N3CCOCC3)c(=O)c2c1 was read as Ba CapD inh -4.2*.
`COC(=O)C1=CN(Cc2ccc3c(c2)OCO3)C=C(C(=O)OC)C1c1ccc2c(c1)OCO2` gave Ba CapD inh 28.
Screening C/C(=C(\CCOP(=O)(O)O)SC(=O)c1ccccc1)N(C=O)Cc1cnc(C)nc1N returned Ba CapD inh 109.
Screening O=c1c(N2CCC3(CC2)OCCO3)csc2ccccc12 returned Ba CapD inh -1.7.
CN1c2ccccc2-c2nc3ccccc3n2C1c1ccccn1 (centres undefined) was read as Ba CapD inh 72.
For Fc1ccc(-c2oncc2-c2nnnn2-c2ccc(Cl)cc2)c(F)c1 the results were Ba CapD inh 0.61.
COc1ccc2ccccc2c1CN1CCC(NS(=O)(=O)c2ccccc2Cl)C1 (centres undefined) was read as Ba CapD inh 1.1.
For Cc1cc(/C=C2\C(=O)NC(=O)N(c3ccc(F)cc3)C2=O)c(C)n1-c1cccc(C(=O)O)c1 the results were Ba CapD inh -1.6.
Screening Cc1cccc(-c2nc(CS(=O)CC(=O)NC(C)C)c(C)o2)c1 (centres undefined) returned Ba CapD inh -0.27.
Screening CC(=O)N/C(=C\c1ccc(F)cc1)C(=O)N(C)C returned Ba CapD inh 0.44.
Screening CC(C)(C)n1cnc2cc(NCc3ccccc3O)ccc21 returned Ba CapD inh 36.
Screening NS(=O)(=O)c1ccc(-c2ccon2)s1 returned Ba CapD inh 1.
CCN1C(=O)/C(=C\c2ccc(OC)cc2)C(C(=O)OC)=C1C was read as Ba CapD inh -4.9*.
CCc1cccc(CC)c1N(COC)C(=O)CSc1nc2ccccc2[nH]1 was read as Ba CapD inh 0.11.
Screening N#C/C(=C\Nc1ccc(Br)cc1)c1nc(-c2ccccc2)cs1 returned Ba CapD inh -0.33.
For Cc1ccc(NC(=O)c2sc(=S)n3c2[nH]c(=O)c2ccccc23)c(C)c1 the results were Ba CapD inh -1.3.
`CCCNC(=O)c1c(C)cc(=O)oc1C` gave Ba CapD inh -1.6.
Screening CCn1c(CCNC(=O)c2ccc(OC)c(OC)c2)nc2ccccc21 returned Ba CapD inh -0.18.
CN(C)c1ccc(/C=C2/C=C(c3ccccc3)OC2=O)cc1 was read as Ba CapD inh 0.23.
For COc1ccc(C2NCCc3cc(OC)c(OC)cc32)cc1 (centres undefined) the results were Ba CapD inh 0.01.
`Cc1ccc(N=Cc2c(O)[nH]c(=S)[nH]c2=O)cc1` gave Ba CapD inh 0.93.
CC(=O)Nc1ccc(C(=O)OCC(=O)C(C)(C)C)cc1 was read as Ba CapD inh 0.43.
`OCCn1c(-c2ccccc2)nc2ccccc21` gave Ba CapD inh 2.4.
`COC(=O)CN1C(=S)N(C)C(=O)/C1=C/c1ccco1` gave Ba CapD inh -4.1*.
For N#Cc1ccc2c(c1)nc1c3ccc(C(=O)O)c4c(C(=O)O)ccc(c(=O)n21)c43 the results were Ba CapD inh -1.1.
`COc1cccc(NC(=O)CSc2nc3ccccc3c(=O)n2CC2CCC(C(=O)NCC3CCCO3)CC2)c1` (centres undefined) gave Ba CapD inh -1.2.
COc1cc(Br)cc2cc(C(=O)N3CCN(c4cc(C)ccc4C)CC3)c(=O)oc12 was read as Ba CapD inh -0.74.
O=c1cc(Cc2nnc(SCc3c(F)cccc3Cl)n2-c2ccc(F)cc2)[nH]c(=O)[nH]1 was read as Ba CapD inh 1.6.
`CCC(Nc1ccccc1)C(=O)N/N=C/c1ccccc1O` (centres undefined) gave Ba CapD inh -0.1.
